# The list is not random: actives were taken first. Their share in the collection is about 5.4%.
# Vaccinia mCherry – vaccinia inhibition (mCherry reporter). actives 0.63% (n = 310,000). Vaccinia virus mCherry reporter infection, fluorescence. Potency, µM (highest dose often 36.5 µM), without a hit: at the top dose activity change, negative = inhibition, most hits filed as inhibitors; calls by dose curve; tested in A549 cells; note: nearly all actives have a fitted effect of over 35% in size
# Marburg entry inh – inhibitors of Marburg virus binding or cell entry; Marburg virus pseudotyped entry inhibition, cell reporter; Potency, µM (series often up to 37.8 µM), for inactives: at the top dose activity change, negative = inhibition, hits mostly inhibitors; actives 1.8% (n = 300,000); calls by dose curve; tested in HEK293 cells
# Sm TGR block – inhibitors of Schistosoma mansoni thioredoxin glutathione reductase. Q962Y6. purified TGR, DTNB reduction, TNB absorbance 405 nm. Potency, µM (doses to about 114 µM), for inactives: at the highest dose activity change, negative = inhibition, hits mostly inhibitors. actives 3% (n = 360,000). AID 485364; active = well fitted inhibition curve with a large enough effect; inconclusive = small, poorly fitted or top-dose-only effect; inactive = no such curve, though single readings can be large or run the other way; note: nearly all actives have a fitted effect of over 60% in size
#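 Kinetic colorimetric format: TGR-catalysed, NADPH-driven DTNB reduction monitored via TNB absorbance. Enzyme dispensed at 20 nM; compound exposure 15 min at room temperature before reaction start.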
# LASV entry inh – Lassa virus entry inhibition | Lassa virus pseudotype entry inhibition, cell reporter | Potency, µM (titrated, usually from 37.9 µM), for inactives: at the top dose activity change, negative = inhibition, usual class: inhibitors | actives 1.2% (n = 300,000) | AID 540256; calls by dose curve; tested in HEK293 cells; note: nearly all actives have a fitted effect of over 50% in size
# FMDV inh – antivirals against foot and mouth disease virus; FMDV antiviral cell-based qHTS; Potency, µM (top dose mostly 57.9 µM), for the others: at the top dose activity change, negative = inhibition, most hits filed as inhibitors; actives 1.2% (n = 410,000); AID 1159524; calls by dose curve; tested in HEK293T cells; note: read-out not given here; nearly all actives have a fitted effect of over 45% in size
# VACV Venus inh – vaccinia inhibition (Venus reporter); Potency, µM (highest dose often 36.5 µM), inactives show at the top dose activity change, negative = inhibition, most hits filed as inhibitors; actives 0.46% (n = 330,000); Vaccinia virus Venus reporter expression, fluorescence; AID 720580; calls by dose curve; tested in A549 cells; note: nearly all actives have a fitted effect of over 30% in size
# Active calls of the source: *; i = inactive; u = inconclusive; x = not tested or not shown; ! = a repeat was not active; [ ] = dose if it differs, or a comment. % is set by controls: 0 for no effect and ±100 for the full control effect; potency is the fitted concentration of half-maximal effect.
SMILES,Vaccinia mCherry,Marburg entry inh,Sm TGR block,LASV entry inh,FMDV inh,VACV Venus inh
O=C(Nc1cccc(Cl)c1Cl)c1ccc2c(c1)N(Cc1cccc(Cl)c1)C(=O)c1ccccc1S2(=O)=O,-17%,u,2%,3%[46.1 µM],-16%,-1%
Cc1sc2nc(CN3CCCC3)nc(N3CCN(S(=O)(=O)c4cccs4)CC3)c2c1C,x,15µM*!,4%,-7%,-7%,x
CCN(CC)c1ccc(CN(C(=O)Cc2coc3ccc(C)cc23)C2CCS(=O)(=O)C2)cc1 (configuration not stated),-14%,-15%[46.1 µM],20%,u,-26%,-10%
O=C(CSC1=Nc2ccccc2C2CC=NN12)Nc1ccc2c(c1)OCO2 (configuration not stated),i,u,-22%,-2%[46.1 µM],20µM*,4%
Cc1ncc2c(c1CNC(=O)c1ccc3c(c1)OCO3)CCN(C(=O)c1noc3c1CCCC3)C2,-7%,x,x,x,-11%,-4%
C=CCN1C(=O)C(Cc2ccc(OC)cc2)S/C1=N/N=C/c1ccco1 (configuration not stated),x,0%,40µM*,-26%,-26%,x
C(=N\Nc1ccc2ccccc2n1)/c1ccc2c(c1)OCCO2,x,x,15%,x,u,x
Cc1cc(Br)c(NC(=O)CN(C)CCOc2ccccc2)c(Br)c1,x,x,22%,x,-5%,x
Cc1ccc(/C=N/Nc2ccnc3cc(Cl)ccc23)c(C)c1,x,u,-12%,u,40µM*,x
CCCOc1c(Cl)cc(C(=O)N(Cc2cccc(OC)c2)C2CCS(=O)(=O)C2)cc1Cl (configuration not stated),-18%,u,8%,7%[46.1 µM],-22%,-11%
c1ccc(C2=NNC(=NC3CC3)SC2)cc1,i,u,-5%,8.2µM*,x,-8%
Cc1ccc(NC(=O)c2c(C)cc(C)nc2SCC(=O)Nc2ccc(Br)cc2)cc1,i,u,-4%,-5%[46.1 µM],-22%,-18%
COC(=O)[C@@H]1[C@H](CCc2ccccc2)NC(=O)N(Cc2ccccc2)[C@H]1C,x,-24%[14.2 µM],x,u,x,x
O=C(O)c1ccccc1SCC(=O)N1CCCCC1,x,16%,0%,-2%,20%,-14%
O=C(NCCN1CCOCC1)c1ccncc1,x,-3%,1%,u,-12%,x
C=CCOC(=O)C1=C(C)OC(N)=C(C#N)C1c1ccoc1 (configuration not stated),x,6%,20µM*,-8%,-20%,x
CC(/C=C/c1ccco1)=N/NC(=O)c1ccccc1Cl,-9%,u,22µM*,4%,42%,5%
CC1=C/C(=C/N(C)C)C(=O)O1,-25%,x,20µM*,x,-5%,u
Cc1ccccc1CNC(=O)c1cc2cc(S(=O)(=O)N3CCCCC3)ccc2n1C,-23%,x,6%,u,-19%,-25%
O=C1CCCCc2cc(O)c(O)cc21,-4%,x,x,x,u,-15%
COc1cccc(OC)c1OCc1cc(C2C3CCCC=C3C(C#N)=C(N)C2(C#N)C#N)c(C)cc1C (configuration not stated),-28%,u,40µM*,20µM*,u,-21%
NNC(=O)c1c(O)c2cccc3c2n(c1=O)CCC3,x,x,32µM*,x,-20%,x
CCOC(=O)C(NC(=O)c1ccc(F)cc1)(Nc1sc2c(c1C(N)=O)CCC2)C(F)(F)F (configuration not stated),-10%,4%,u,6%,-10%,-15%
O=S1(=O)CCO[C@H]2CCCC[C@@H]2N1Cc1ccc(Cl)cc1,10µM*,x,x,x,x,u
CC(C)COC(=O)NCC12C=CC(O1)C1C(=O)N(c3ccc(Cl)cc3)C(=O)C12 (configuration not stated),-9%,1%,1.6µM*,12%,0%,4%
SMILES,Vaccinia mCherry,Marburg entry inh,Sm TGR block,LASV entry inh,FMDV inh,VACV Venus inh
O=CN1CCCN(C(=O)CC2C(=O)NCCN2Cc2cccc(Oc3ccccc3)c2)CC1 (configuration not stated),i[7.34 µM],x,13µM*,x,-4%,0%[7.34 µM]
COc1ccccc1Nc1nnc(SCC2CCCCO2)s1 (configuration not stated),-19%,7.1µM*,8%,x,-48%,-27%
Cc1cccc(NCc2nc3ccccc3n2Cc2ccccc2)c1,x,u,-29%,7%,-15%,x
COc1ccc(OC)c(C(=O)N(Cc2cc3cccc(C)c3nc2N2CCC(O)CC2)C2CC2)c1,-13%,x,x,x,1%,-12%
Cn1cnnc1Sc1ccc(CN2CCOc3ccc(C4=Cc5ccccc5CC4)cc3C2)o1,-23%,x,x,x,20%,-6%
COc1cc(OC)cc(-c2nnc(NC(=O)CCS(=O)(=O)c3ccc(F)cc3)o2)c1,5.6µM*,u,u,-18%,-28%,7.9µM*
C=CC(=O)Nc1sc2c(c1C(N)=O)CCCC2,u,x,40µM*,x,u,-26%
O=C(O)c1ccccc1SC1CC(=O)N(C2CCCCC2)C1=O (configuration not stated),i,x,4µM*,x,-13%,-14%
CN1CCN(C(c2ccc(C(F)(F)F)cc2)c2cc(Cl)c3cccnc3c2O)CC1 (configuration not stated),x,x,0.63µM*,x,x,x
O=C(Nc1ccc(C(F)(F)F)cc1)c1cnc(N2CCN(c3ccccn3)CC2)c2ccccc12,4%,-5%[46.1 µM],3%,-2%,7.1µM*,5%
COC(=O)c1sccc1S(=O)(=O)N1CCC(n2c(CC3CCCC3)nc3cccnc32)CC1,-11%,x,x,x,-4%,-5%
Cc1ccccc1OCCC(=O)N(CC(C)C)c1c(N)n(Cc2ccccc2)c(=O)[nH]c1=O,x,x,0%,x,-22%,x
COc1ccc(NC(=O)c2c(NCc3cccs3)sc3c2CCC(C)C3)c(OC)c1 (configuration not stated),-14%,x,-8%,10%[46.1 µM],53%,-14%
Cn1c(COc2ccc(Cl)cc2)nnc1SCc1ncc(-c2ccccc2)o1,x,-7%,22µM*,-29%,u,x
COc1ccc(C(=O)Cn2c(=O)n3nc(CCn4nc(C)cc4C)nc3c3cc(OC)c(OC)cc32)cc1,-10%,x,9%,u,-9%,-15%

# Assay outcomes (PubChem BioAssay)
